Data reported in PubChem BioAssay.
Active and inactive are the calls of the source.

Tests used:
[1] = test system: PRMT1 (protein arginine N-methyltransferase 1); assay: PRMT1 binders on small-molecule microarrays, primary screen, biochemical, small-molecule microarray, 635 nm fluorescence (AID 1088); settings: small-molecule microarray binding, higher = more signal;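 note: binding of Prmt1 protein to compounds spotted on small-molecule microarray slides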
[2] = yeast growth modulation, basal conditions, primary screen, YJM789 clinical isolate, OD600, 24 h (AID 1089);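 note: growth of clinical yeast isolate S. cerevisiae YJM 789 seeded 1000 cells per well; test concentration not given here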; settings: S. cerevisiae YJM789 growth, higher = more signal, called active from +8 up or from −8 down
[3] = fission yeast growth modulation, primary screen, strain 972, OD600, 24 h, no modulator (AID 1090);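 note: basal condition with compound alone and no growth modifier present; test concentration not given here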; settings: S. pombe 972 growth, higher = more signal, called active from +8 up or from −8 down
[4] = S. cerevisiae growth modulation with rapamycin, primary screen, strain BY4716, OD600, 96 h (AID 1091); settings: higher = more signal, called active from +8 up or from −8 down; note: test concentration not given here
[5] = target: Torsin-1A-interacting protein 2 (Homo sapiens) (UniProt Q8NFQ8); assay: LULL1 binders on small-molecule microarray, primary screen, cell lysate, human LULL1 lysate, 635/667 nm fluorescence (AID 1092); settings: hLULL1 lysate binding, 635 nm fluorescence, higher = more signal;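 note: probe is lysate of COS7 cells overexpressing human LULL1; score merges per-feature 667 nm fluorescence with signal-to-noise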
Torsin-1A-interacting protein 2 (Homo sapiens), sequence (Q8NFQ8 whole entry, looked up): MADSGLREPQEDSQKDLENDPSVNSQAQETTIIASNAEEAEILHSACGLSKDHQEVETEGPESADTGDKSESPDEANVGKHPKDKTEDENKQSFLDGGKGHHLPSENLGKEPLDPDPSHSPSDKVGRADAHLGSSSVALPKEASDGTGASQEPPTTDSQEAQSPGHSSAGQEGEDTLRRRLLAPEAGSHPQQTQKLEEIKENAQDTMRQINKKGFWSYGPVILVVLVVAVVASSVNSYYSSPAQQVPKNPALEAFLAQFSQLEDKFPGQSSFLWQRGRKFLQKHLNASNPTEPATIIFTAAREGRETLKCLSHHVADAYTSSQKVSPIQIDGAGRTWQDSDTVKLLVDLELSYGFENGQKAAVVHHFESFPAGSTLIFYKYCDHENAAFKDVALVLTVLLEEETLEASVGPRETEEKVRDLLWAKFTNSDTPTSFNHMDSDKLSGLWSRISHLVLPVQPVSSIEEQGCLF

[6] = E. coli growth modulation, two-sided OD650, primary screen, E. coli filamentation project, strain DRC41, 24 h (AID 1093); settings: OD650, 24 h, higher = more signal, called active from +8 up or from −8 down;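 note: MC1000 strain lacking acrAB efflux and sulA so SOS filamentation is blocked; test concentration not given here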
[7] = small-molecule microarray binders of probe aLefty2, primary screen, biochemical, biotinylated probe, 635/667 nm fluorescence (AID 1094); settings: higher = more signal;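 note: score merges spot fluorescence near 667 nm with spot signal-to-noise ratio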
[8] = test system: Noggin (protein binding on small-molecule microarray); assay: Noggin binders on small-molecule microarray, primary screen, biochemical, 635/667 nm fluorescence (AID 1095); settings: 635 nm fluorescence, higher = more signal;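 note: score merges 667 nm feature fluorescence with signal to noise over triplicate slides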
[9] = target: Neurogenic locus notch homolog protein 3 (Homo sapiens) (UniProt Q9UM47); assay: NOTCH3 binders on small-molecule microarray, primary screen, biochemical, 635/667 nm fluorescence (AID 1096); settings: NOTCH3 binding, 635 nm fluorescence, higher = more signal
Neurogenic locus notch homolog protein 3 (Homo sapiens), sequence (Q9UM47 whole entry, looked up): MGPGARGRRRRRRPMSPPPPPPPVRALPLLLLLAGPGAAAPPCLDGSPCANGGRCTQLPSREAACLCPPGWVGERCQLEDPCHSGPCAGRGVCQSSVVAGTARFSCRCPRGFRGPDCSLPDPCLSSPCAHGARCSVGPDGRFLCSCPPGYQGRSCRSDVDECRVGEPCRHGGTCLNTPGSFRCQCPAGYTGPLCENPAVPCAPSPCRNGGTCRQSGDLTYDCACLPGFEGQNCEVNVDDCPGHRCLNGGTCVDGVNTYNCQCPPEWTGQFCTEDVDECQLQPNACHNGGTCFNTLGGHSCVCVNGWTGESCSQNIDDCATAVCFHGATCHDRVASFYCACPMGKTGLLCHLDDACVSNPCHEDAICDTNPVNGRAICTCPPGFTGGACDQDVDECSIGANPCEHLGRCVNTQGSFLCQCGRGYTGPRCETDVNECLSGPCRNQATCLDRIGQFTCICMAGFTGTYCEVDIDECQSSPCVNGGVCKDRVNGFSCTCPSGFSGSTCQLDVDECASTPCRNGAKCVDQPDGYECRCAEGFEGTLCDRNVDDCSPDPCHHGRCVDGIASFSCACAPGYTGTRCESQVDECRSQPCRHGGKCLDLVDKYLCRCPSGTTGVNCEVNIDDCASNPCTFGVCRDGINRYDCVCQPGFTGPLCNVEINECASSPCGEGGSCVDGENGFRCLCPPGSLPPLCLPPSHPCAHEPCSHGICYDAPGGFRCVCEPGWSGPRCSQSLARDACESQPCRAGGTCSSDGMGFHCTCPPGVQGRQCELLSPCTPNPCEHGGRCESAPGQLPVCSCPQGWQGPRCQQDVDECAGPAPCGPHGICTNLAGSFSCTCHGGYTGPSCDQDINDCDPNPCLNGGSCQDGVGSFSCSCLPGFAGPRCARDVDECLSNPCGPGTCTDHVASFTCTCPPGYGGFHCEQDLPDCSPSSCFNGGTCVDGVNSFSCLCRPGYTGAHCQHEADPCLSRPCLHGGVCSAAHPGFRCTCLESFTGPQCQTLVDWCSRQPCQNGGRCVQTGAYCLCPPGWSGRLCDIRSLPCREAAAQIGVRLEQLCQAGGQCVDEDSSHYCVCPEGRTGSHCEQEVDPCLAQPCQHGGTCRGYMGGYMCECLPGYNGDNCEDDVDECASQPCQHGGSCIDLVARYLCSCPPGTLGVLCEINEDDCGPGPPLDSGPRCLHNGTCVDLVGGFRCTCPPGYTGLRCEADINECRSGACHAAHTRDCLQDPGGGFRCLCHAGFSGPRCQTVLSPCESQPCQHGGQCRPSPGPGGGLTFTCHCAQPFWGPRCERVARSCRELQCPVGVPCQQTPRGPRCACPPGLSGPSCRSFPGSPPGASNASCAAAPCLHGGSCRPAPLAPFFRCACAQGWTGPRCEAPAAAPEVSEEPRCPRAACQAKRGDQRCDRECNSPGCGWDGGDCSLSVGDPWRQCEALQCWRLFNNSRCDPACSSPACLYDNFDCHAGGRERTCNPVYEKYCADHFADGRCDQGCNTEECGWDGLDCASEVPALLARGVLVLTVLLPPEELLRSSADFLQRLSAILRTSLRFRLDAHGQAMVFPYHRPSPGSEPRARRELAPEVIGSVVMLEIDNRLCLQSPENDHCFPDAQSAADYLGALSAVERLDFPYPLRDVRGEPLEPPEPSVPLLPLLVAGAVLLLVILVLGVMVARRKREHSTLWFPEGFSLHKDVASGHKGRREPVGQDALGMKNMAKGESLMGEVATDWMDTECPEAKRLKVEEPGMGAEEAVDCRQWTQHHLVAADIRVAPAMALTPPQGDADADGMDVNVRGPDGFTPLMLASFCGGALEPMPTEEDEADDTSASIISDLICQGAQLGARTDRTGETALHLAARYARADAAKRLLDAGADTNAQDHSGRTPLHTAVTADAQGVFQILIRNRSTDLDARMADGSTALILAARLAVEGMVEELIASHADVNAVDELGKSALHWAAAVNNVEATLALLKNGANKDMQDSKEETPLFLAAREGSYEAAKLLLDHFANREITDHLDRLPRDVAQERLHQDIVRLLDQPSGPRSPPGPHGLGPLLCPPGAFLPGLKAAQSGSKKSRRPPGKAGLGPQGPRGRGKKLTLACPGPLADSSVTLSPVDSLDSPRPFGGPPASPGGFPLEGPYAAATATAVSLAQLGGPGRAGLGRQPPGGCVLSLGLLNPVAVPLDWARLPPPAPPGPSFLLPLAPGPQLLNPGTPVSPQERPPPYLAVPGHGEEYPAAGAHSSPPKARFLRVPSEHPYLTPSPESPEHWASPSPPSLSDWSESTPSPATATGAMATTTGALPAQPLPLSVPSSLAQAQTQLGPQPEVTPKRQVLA

[10] = small-molecule microarray binders of probe aEGFR, primary screen, biochemical, biotinylated probe, 635/667 nm fluorescence (AID 1097); settings: higher = more signal;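 note: probe is a biotinylated anti-EGFR antibody binding compounds printed on slides; score combines fluorescence near 667 nm and signal to noise of each spot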
[11] = test system: Plasmodium falciparum Sir2 (PF13_0152, Sir2A); assay: pfSir2 binders on small-molecule microarrays, primary screen, biochemical, small-molecule microarray, 635 nm fluorescence (AID 1098); settings: small-molecule microarray binding, fluorescence 635 nm; higher = more signal;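 note: score merges spot fluorescence intensity with its signal-to-noise ratio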
[12] = small-molecule microarray binders of probe aDKK1, primary screen, biochemical, biotinylated probe, 635/667 nm fluorescence (AID 1099); settings: higher = more signal;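 note: score merges 667nm spot fluorescence with signal to noise across triplicate slides; reference of the scale not given here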
[13] = small-molecule microarray binders of probe aCHRDL2, primary screen, biochemical, biotinylated probe, 635/667 nm fluorescence (AID 1100); settings: higher = more signal
[14] = splicing luciferase reporter signal modulators, primary screen, spliceosome inhibition project, cell-based, HEK293, splice +/- reporter (AID 1101); settings: luminescence, 24 h, higher = more signal, called active from +8 up or from −8 down;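 note: HEK293 cells carrying a splicing-competent luciferase reporter gene; test concentration not given here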
[15] = target: Fibroblast growth factor 10 (Homo sapiens) (UniProt O15520); assay: FGF10 binders on small-molecule microarrays, primary screen, biochemical, small-molecule microarray, 635 nm fluorescence (AID 1102); settings: FGF10 binding, fluorescence 635 nm, higher = more signal
Fibroblast growth factor 10 (Homo sapiens), sequence (O15520 whole entry, looked up): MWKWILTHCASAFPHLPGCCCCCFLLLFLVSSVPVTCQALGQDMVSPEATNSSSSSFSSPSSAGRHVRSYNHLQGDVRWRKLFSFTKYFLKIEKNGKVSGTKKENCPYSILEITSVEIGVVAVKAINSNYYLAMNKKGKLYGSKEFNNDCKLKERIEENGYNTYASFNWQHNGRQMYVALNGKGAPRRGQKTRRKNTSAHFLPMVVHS

[16] = test system: glycogen synthase kinase-3 (GSK3A per assay name; protocol says GSK3B); assay: GSK3 binders on small-molecule microarrays, primary screen, biochemical, small-molecule microarray, 635 nm fluorescence, GSK3A (AID 1103); settings: small-molecule microarray binding, fluorescence 635 nm; higher = more signal; note: the record names both GSK3A and GSK3B
[17] = target: Epidermal growth factor receptor (Homo sapiens) (UniProt P00533); assay: EGFR binders on small-molecule microarrays, primary screen, biochemical, small-molecule microarray, 635 nm fluorescence (AID 1104); settings: EGFR binding, higher = more signal;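 note: score merges 667 nm emission intensity with spot signal to noise over triplicate slides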
Epidermal growth factor receptor (Homo sapiens), sequence (P00533 whole entry, looked up): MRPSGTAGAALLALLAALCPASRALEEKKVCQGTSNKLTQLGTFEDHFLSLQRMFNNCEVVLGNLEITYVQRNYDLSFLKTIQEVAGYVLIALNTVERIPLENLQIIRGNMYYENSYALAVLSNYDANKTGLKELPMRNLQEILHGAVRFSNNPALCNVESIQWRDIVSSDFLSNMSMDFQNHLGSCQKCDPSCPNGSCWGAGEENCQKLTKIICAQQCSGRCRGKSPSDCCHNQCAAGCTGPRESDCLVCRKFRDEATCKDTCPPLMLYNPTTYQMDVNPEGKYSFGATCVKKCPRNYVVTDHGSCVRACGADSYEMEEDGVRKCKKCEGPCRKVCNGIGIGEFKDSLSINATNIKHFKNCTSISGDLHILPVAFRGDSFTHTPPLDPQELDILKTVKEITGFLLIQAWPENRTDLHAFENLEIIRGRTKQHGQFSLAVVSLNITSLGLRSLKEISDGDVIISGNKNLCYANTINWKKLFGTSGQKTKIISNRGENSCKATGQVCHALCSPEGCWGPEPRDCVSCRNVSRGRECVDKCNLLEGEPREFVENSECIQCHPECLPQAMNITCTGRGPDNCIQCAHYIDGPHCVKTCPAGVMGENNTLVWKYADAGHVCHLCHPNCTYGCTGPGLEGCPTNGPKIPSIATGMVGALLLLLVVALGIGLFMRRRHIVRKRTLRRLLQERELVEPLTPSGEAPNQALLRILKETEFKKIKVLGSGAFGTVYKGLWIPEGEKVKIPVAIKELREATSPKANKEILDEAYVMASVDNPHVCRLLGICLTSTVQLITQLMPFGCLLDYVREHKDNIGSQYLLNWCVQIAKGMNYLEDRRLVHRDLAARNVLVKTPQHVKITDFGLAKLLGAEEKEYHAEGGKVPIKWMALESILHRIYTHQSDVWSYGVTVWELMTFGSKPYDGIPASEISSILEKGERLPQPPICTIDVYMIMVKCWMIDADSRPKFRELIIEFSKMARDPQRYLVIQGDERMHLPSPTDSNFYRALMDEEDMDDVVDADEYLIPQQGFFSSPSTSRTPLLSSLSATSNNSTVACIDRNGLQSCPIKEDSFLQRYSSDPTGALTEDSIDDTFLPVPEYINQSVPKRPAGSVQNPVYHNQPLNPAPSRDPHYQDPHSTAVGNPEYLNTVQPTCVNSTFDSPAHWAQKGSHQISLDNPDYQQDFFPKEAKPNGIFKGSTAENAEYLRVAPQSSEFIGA

[18] = target: Follistatin-related protein 3 (Homo sapiens) (UniProt O95633); assay: FSTL3 binders on small-molecule microarrays, primary screen, biochemical, small-molecule microarray, 635 nm fluorescence (AID 1105); settings: FSTL3 binding, higher = more signal;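 note: score merges emission near 667 nm and signal to noise per printed spot across three slides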
Follistatin-related protein 3 (Homo sapiens), sequence (O95633 whole entry, looked up): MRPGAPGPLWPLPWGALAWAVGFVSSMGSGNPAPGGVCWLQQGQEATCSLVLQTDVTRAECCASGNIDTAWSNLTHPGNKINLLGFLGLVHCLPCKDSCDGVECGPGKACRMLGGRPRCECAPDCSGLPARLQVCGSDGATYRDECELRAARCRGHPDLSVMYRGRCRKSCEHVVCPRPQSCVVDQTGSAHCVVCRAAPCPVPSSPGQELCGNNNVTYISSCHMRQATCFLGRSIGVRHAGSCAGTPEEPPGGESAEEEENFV

[19] = target: Dickkopf-related protein 1 (Homo sapiens) (UniProt O94907); assay: DKK1 binders on small-molecule microarrays, primary screen, biochemical, small-molecule microarray, 635 nm fluorescence scan (AID 1106); settings: DKK1 binding, higher = more signal;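 note: score merges emission near 667 nm with signal to noise over three replicate slides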
Dickkopf-related protein 1 (Homo sapiens), sequence (O94907 whole entry, looked up): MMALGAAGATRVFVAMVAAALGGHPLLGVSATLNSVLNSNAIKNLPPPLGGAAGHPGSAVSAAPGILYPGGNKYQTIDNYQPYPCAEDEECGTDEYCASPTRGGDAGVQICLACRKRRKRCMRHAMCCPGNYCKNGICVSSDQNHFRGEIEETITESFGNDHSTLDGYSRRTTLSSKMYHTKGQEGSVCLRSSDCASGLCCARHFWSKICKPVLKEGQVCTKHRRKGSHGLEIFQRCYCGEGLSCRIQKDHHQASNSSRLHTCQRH

[20] = test system: Inhibin beta A chain (activin A); assay: INHBA (activin A) binders on microarrays, primary screen, biochemical, small-molecule microarray, 635 nm fluorescence scan (AID 1107); settings: small-molecule microarray binding, higher = more signal;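 note: mouse activin A protein probed at 4.33 µg/mL on printed slides; score merges bound-protein fluorescence near 667 nm with spot signal-to-noise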

CCOC(=O)[C@H](CC(C)C)NC(=O)CCC1CC(OC(=O)NCc2ccc3c(c2)OCO3)CC2(CCCC(COC(=O)NCC3CCCCC3)O2)O1 (stereo not given in full)
composite z-score [1]: 1.24
z-score [2]: 0.192 (inactive)
z-score [3]: -0.0848 (inactive)
z-score [4]: -0.113 (inactive)
composite z-score [5]: 1.49
z-score [6]: 0.409 (inactive)
composite z-score [7]: -0.323
composite z-score [8]: 0.553
composite z-score [9]: 1.09
composite z-score [10]: -0.109
composite z-score [11]: 0.74
composite z-score [12]: -0.209
composite z-score [13]: -0.62
z-score [14]: -0.266 (inactive)
composite z-score [15]: 0.651
composite z-score [16]: 0.532
composite z-score [17]: 0.379
composite z-score [18]: 1.22
composite z-score [19]: 0.681
composite z-score [20]: -0.0703

CCOC(=O)[C@H](Cc1ccccc1)NC(=O)CCC1CC(OC(=O)NCCc2ccc(F)cc2)CC2(CCCC(COC(=O)NCC3CCCCC3)O2)O1 (stereo not given in full)
composite z-score [1]: 1.55
z-score [2]: 0.644 (inactive)
z-score [3]: 0.432 (inactive)
z-score [4]: 0.6 (inactive)
composite z-score [5]: 2.4
z-score [6]: 0.18 (inactive)
composite z-score [7]: -0.106
composite z-score [8]: 0.53
composite z-score [9]: 1.07
composite z-score [10]: 0.0282
composite z-score [11]: 0.711
composite z-score [12]: -0.184
composite z-score [13]: -0.761
z-score [14]: -0.308 (inactive)
composite z-score [15]: 1.03
composite z-score [16]: 1.24
composite z-score [17]: 0.53
composite z-score [18]: 1.2
composite z-score [19]: 1.33
composite z-score [20]: 0.0408

CC(C)CON=C1C[C@@H](O)[C@@H](O)[C@@H]2[C@@H]3C(=O)N(c4cccc(Oc5ccccc5)c4)C(=O)[C@@H]3CC[C@@H]12
composite z-score [1]: 1.4
z-score [2]: -1.57 (inactive)
z-score [3]: 0.174 (inactive)
z-score [4]: -0.827 (inactive)
composite z-score [5]: 1.86
z-score [6]: -0.961 (inactive)
composite z-score [7]: -0.131
composite z-score [8]: 1.02
composite z-score [9]: 0.046
composite z-score [10]: -0.109
composite z-score [11]: 1.13
composite z-score [12]: -0.277
composite z-score [13]: -0.446
z-score [14]: -1.24 (inactive)
composite z-score [15]: 0.746
composite z-score [16]: 0.789
composite z-score [17]: 0.368
composite z-score [18]: 0.348
composite z-score [19]: 0.195
composite z-score [20]: -0.163

CC(=O)OC[C@H]1O[C@H](CCON=C2[C@H]3CCn4c(=O)n(-c5ccccc5)c(=O)n4[C@H]3[C@H](O)[C@@H]3O[C@H]23)C=C[C@@H]1OC(C)=O
composite z-score [1]: 0.156
z-score [2]: -0.111 (inactive)
z-score [3]: 0.127 (inactive)
z-score [4]: 0.49 (inactive)
composite z-score [5]: 0.77
z-score [6]: 0.93 (inactive)
composite z-score [7]: -0.25
composite z-score [8]: 1.43
composite z-score [9]: 0.587
composite z-score [10]: 0.0488
composite z-score [11]: 0.0057
composite z-score [12]: -0.149
composite z-score [13]: -0.442
z-score [14]: 0.838 (inactive)
composite z-score [15]: 0.527
composite z-score [16]: 0.494
composite z-score [17]: 0.432
composite z-score [18]: 0.446
composite z-score [19]: 0.404
composite z-score [20]: -0.636
